# The supplement of paper PMC3545927
# The other results are listed elsewhere or left out. The true hit rate is not given.
# Target: furin, P09958
# Test: furin cleavage Z-score vs untreated control; higher = more cleavage, active = 3.5 or more, inactive = 1 or less, 8 variable residues between constant flanks
# Experimental: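 Multiplexed peptide-cDNA fusion cleavage assay. 8-mer variable peptides flanked by constant Cys-Ala (N-term) and Ala-Gly-Asn-Ala-Ser-Ala-Ser-Ala (C-term) and conjugated to a cDNA oligonucleotide were bead-immobilised via the N-terminus. They were treated with purified furin at a 1:10 enzyme:substrate ratio in 50 mM HEPES pH 7.5, 1 mM CaCl2, 100 mM NaCl for 7.5, 15 or 30 min. Released cDNA was counted by next-generation sequencing, and log counts versus no-furin controls were lowess-adjusted and converted to robust Z-scores.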
# Sequence of furin, P09958 (P09958 whole entry): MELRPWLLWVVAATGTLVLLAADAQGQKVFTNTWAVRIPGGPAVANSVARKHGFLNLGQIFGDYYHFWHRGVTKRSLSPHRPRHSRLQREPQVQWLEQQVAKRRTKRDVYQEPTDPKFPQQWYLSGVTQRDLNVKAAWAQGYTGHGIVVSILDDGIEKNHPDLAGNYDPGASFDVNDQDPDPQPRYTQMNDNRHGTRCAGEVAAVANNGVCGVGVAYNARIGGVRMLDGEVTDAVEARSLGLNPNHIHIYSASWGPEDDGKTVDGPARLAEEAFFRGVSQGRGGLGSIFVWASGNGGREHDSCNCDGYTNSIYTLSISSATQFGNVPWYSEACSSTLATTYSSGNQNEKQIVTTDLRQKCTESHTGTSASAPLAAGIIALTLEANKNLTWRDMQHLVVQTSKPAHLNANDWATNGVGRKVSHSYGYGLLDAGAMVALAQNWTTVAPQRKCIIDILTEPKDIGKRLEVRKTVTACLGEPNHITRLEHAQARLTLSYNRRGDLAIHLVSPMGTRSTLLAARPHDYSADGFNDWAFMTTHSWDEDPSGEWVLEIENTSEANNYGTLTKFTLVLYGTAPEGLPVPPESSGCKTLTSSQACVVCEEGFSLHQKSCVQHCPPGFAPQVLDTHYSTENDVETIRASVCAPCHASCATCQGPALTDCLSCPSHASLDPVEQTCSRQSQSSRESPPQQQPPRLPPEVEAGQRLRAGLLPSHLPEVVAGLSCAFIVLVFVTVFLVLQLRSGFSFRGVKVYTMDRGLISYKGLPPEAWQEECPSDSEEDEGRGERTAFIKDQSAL
Sequence,furin cleavage Z-score (7.5 min),furin cleavage Z-score (15 min),furin cleavage Z-score (30 min)
CAMEECSDHLAGNASASA [HC1731],-0.133 (inactive),-1.7 (inactive),1.31
CAKCLIRLKPAGNASASA [HC965],-0.996 (inactive),0.139 (inactive),0.507 (inactive)
CAPTRRTKRTAGNASASA [FS-76],10.6 (active),10.9 (active),7.13 (active)
CATSPRTKRTAGNASASA [FS-1576],10.8 (active),10.5 (active),8.67 (active)
CAPTGSGKSTAGNASASA [HC776],-0.612 (inactive),-0.784 (inactive),0.917 (inactive)
CAPSPVVVGTAGNASASA [HC416],0.116 (inactive),0.136 (inactive),-0.669 (inactive)
CASSFRFPRTAGNASASA [FS-196],0.00727 (inactive),0.495 (inactive),1.37
CAPSERTRRTAGNASASA [FS-1553],6.49 (active),7.9 (active),7.83 (active)
CATLEVVTSTAGNASASA [HC2278],2.04,-0.134 (inactive),-0.107 (inactive)
CATSGITGDNAGNASASA [HC1339],0.521 (inactive),-1.94 (inactive),-2.62 (inactive)
CASSPRCKRTAGNASASA [FS-724],6.48 (active),5.33 (active),4.2 (active)
CAVVPCHRPSAGNASASA [HC2310],0.864 (inactive),0.937 (inactive),1.82
CADSLNTGWLAGNASASA [HC376],-0.896 (inactive),0.0514 (inactive),-1.36 (inactive)
CAAGLFYHHKAGNASASA [HC380],-0.0785 (inactive),-0.406 (inactive),0.464 (inactive)
CATTPCSESWAGNASASA [HC1892],-1.68 (inactive),-0.885 (inactive),0.194 (inactive)
CAKKKCDELAAGNASASA [HC859],0.206 (inactive),-0.587 (inactive),-1.61 (inactive)
CADAELIEANAGNASASA [HC1272],1.56,1.04,0.698 (inactive)
CADVSRARRVAGNASASA [FS-1519],0.954 (inactive),1.02,1.74
CAPVRRWRRVAGNASASA [FS-1247],9.64 (active),9.32 (active),6.63 (active)
CAGLDRLRRVAGNASASA [FS-1126],0.977 (inactive),1.09,1.81
CAPVRRRGDSAGNASASA [HC731],-0.373 (inactive),0.103 (inactive),-0.876 (inactive)
CAYLRRRRRVAGNASASA [FS-391],9.87 (active),10.2 (active),8.18 (active)
CAGLGRRRRVAGNASASA [FS-1127],6.73 (active),8.39 (active),7.41 (active)

Sequence,furin cleavage Z-score (7.5 min),furin cleavage Z-score (15 min),furin cleavage Z-score (30 min)
CAYINRKKKVAGNASASA [FS-633],-0.8 (inactive),-0.697 (inactive),-0.973 (inactive)
CATTPCSHSWAGNASASA [HC1895],-0.676 (inactive),1.01,-1.05 (inactive)
CASIYPGHITAGNASASA [HC314],-1.99 (inactive),-1.12 (inactive),0.0447 (inactive)
CALTSMLTDPAGNASASA [HC1246],-0.19 (inactive),-0.57 (inactive),-0.448 (inactive)
CAHTPCSGSWAGNASASA [HC1835],-0.934 (inactive),-0.656 (inactive),-1.49 (inactive)
CAAQAPPPSWAGNASASA [HC959],-0.328 (inactive),0.141 (inactive),-1.2 (inactive)
CAANHVVKRDAGNASASA [FS-642],8.87 (active),11.8 (active),8.5 (active)
CAINKRVKRDAGNASASA [FS-253],7.21 (active),5.79 (active),4.98 (active)
CAGQSWVKRDAGNASASA [FS-331],1.45,0.512 (inactive),1.11
CATHINSVWKAGNASASA [HC1429],-0.832 (inactive),-2.14 (inactive),-0.179 (inactive)
CAEVPTSTWVAGNASASA [HC2199],0.334 (inactive),-2.59 (inactive),-0.0938 (inactive)
CATQPCSGSWAGNASASA [HC1862],0.195 (inactive),-1.61 (inactive),0.946 (inactive)
CAEVPCHLPSAGNASASA [HC2365],0.888 (inactive),0.887 (inactive),2.28
CAGSGPDQRPAGNASASA [HC399],-0.948 (inactive),0.971 (inactive),-0.827 (inactive)
CAPQSRGRREAGNASASA [FS-476],13.1 (active),13.2 (active),8.24 (active)
CAPVVFSQMEAGNASASA [HC647],1.38,1.32,0.561 (inactive)
CAPVLRGQAGAGNASASA [FS-3180],-0.625 (inactive),0.202 (inactive),-0.205 (inactive)
CAGSMRANRIAGNASASA [FS-1128],-0.706 (inactive),0.0659 (inactive),0.059 (inactive)
CAPESRKRREAGNASASA [FS-368],13.9 (active),14.4 (active),11.3 (active)
CAGSKRSRREAGNASASA [FS-1207],11.5 (active),11.8 (active),7.54 (active)
CAGQKRSRSRAGNASASA [FS-2862],0.426 (inactive),-2.34 (inactive),0.754 (inactive)
CAGCVPCVREAGNASASA [HC273],0.467 (inactive),0.158 (inactive),1.81
CAGSNRKVREAGNASASA [FS-435],10.8 (active),11.2 (active),7.92 (active)
